# Measurements from PubChem BioAssay (NCATS).
# Records with an inconclusive call do not appear. The source made the active and inactive calls. Unless noted, calls come from the whole dose curve; as a rule, active = well fitted curve in the direction sought with a large enough effect; inconclusive = small, poorly fitted or top-dose-only effect, or another doubt; inactive = no such curve, though single readings can be large; an effect the other way counts as inactive or inconclusive.
# Experiments:
# [1] = P-glycoprotein substrates identified in KB-3-1 adenocarcinoma cell line, qHTS therapeutic library screen (AID 1346986); note: nearly all actives have a fitted effect of over 60% in size;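 note: potency is the fitted concentration of half-maximal effect; potency is for cytotoxicity meaning loss of cell viability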
# Summary of the method: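 Dose-response cytotoxicity, KB-3-1 vs P-gp-high KB-8-5-11, no colchicine in assay medium. Read: CellTiter-Glo at 72 h.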
# [2] = Primary qHTS for inhibitors of nuclear receptor binding SET domain protein 2 (NSD2) in an isogenic RCH-ACV NSD2 p.E1099K mutant (9B) (AID 1645876); note: nearly all actives have a fitted effect of over 70% in size; note: potency is the fitted concentration of half-maximal effect
# [3] = Primary qHTS for inhibitors of nuclear receptor binding SET domain protein 2 (NSD2) in an RCH-ACV wild type WT cells (2C) (AID 1645877); note: nearly all actives have a fitted effect of over 70% in size; note: potency is the fitted concentration of half-maximal effect
# [4] = molecular target: Catechol O-methyltransferase (Homo sapiens) (UniProt P21964); assay: Confirmatory Screen for Target Class Profiling of Small Molecule Inhibitors of Methyltransferases (AID 1745852; calls by dose curve; note: potency is the fitted concentration of half-maximal effect); settings: MTase-Glo luminescence, SAH detection, recombinant enzyme; measured here: COMT max response; stronger effect = lower value
# Chain of Catechol O-methyltransferase (Homo sapiens) (P21964 whole entry, looked up): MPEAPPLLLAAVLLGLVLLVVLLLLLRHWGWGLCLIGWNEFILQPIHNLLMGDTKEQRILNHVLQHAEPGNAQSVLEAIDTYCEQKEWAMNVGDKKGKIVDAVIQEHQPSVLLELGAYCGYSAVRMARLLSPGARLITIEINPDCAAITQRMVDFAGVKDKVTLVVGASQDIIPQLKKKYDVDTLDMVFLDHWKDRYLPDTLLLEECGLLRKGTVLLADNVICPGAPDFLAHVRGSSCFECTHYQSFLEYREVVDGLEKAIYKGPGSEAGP
# [5] = molecular target: Guanidinoacetate N-methyltransferase (Homo sapiens) (UniProt Q14353); assay: as above; settings: activity change, negative = inhibition: at 57.3 µM (top of the series) unless noted
# [6] = molecular target: Nicotinamide N-methyltransferase (Homo sapiens) (UniProt P40261); assay: as above; settings: MTase-Glo luminescence, SAH detection, recombinant enzyme; measured here: NNMT max response; stronger effect = lower value
# Chain of Nicotinamide N-methyltransferase (Homo sapiens) (P40261 whole entry, looked up): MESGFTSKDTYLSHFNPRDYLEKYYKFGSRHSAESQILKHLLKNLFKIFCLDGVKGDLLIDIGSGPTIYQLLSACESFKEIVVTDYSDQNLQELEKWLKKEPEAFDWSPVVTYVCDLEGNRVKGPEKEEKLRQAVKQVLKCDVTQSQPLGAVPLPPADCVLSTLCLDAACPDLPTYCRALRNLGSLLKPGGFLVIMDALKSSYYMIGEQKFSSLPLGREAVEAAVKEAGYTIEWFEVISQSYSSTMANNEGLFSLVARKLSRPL
# [7] = molecular target: Phenylethanolamine N-methyltransferase (Homo sapiens) (UniProt P11086); assay: as above; settings: MTase-Glo luminescence, SAH detection, recombinant enzyme; measured here: PNMT max response; stronger effect = lower value
# Chain of Phenylethanolamine N-methyltransferase (Homo sapiens) (P11086 whole entry, looked up): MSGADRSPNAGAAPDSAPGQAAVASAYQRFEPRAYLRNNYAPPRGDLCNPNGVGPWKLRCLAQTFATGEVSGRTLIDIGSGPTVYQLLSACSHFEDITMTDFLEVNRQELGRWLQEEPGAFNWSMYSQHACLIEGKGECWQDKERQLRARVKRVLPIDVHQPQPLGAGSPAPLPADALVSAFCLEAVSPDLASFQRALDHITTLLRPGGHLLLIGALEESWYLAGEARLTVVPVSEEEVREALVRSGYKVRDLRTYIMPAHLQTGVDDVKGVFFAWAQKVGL
# [8] = molecular target: Glutathione peroxidase 1 (Homo sapiens) (UniProt P07203); assay: Primary qHTS Assay for Inhibitors of Recombinant Selenoprotein Glutathione Peroxidase 1 (GPX1) (AID 1845191); note: nearly all actives have a fitted effect of over 65% in size
# Chain of Glutathione peroxidase 1 (Homo sapiens) (P07203 whole entry, looked up): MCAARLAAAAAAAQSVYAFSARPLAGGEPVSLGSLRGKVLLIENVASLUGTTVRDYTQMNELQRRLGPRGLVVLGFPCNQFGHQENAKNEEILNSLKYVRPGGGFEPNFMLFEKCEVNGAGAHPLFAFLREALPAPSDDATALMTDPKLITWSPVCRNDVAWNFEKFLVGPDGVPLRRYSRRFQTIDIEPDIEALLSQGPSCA
# Summary of the method: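 NADPH consumption tracked by fluorescence at 340/450 nm between t=0 and t=15 min, room temperature. Final mix: 10 nM GPX1, 100 nM glutathione reductase, 1 mM GSH, 0.5 mM NADPH, 0.5 mM cumene hydroperoxide, 0.01% BSA; 30 min compound–enzyme preincubation.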
# [9] = molecular target: Cytochrome P450 2D6 (Homo sapiens) (UniProt P10635); assay: Cytochrome P450 family 2 subfamily D member 6 (CYP2D6) small molecule antagonists: luciferase biochemical (cell-free) qHTS assay (AID 1645840; active = well fitted curve in the direction sought with a large enough effect in the repeat runs; an effect the other way counts as inactive or inconclusive; note: % is set by controls: 0 for no effect and ±100 for the full control effect; nearly all actives have a fitted effect of over 55% in size)
# Chain of Cytochrome P450 2D6 (Homo sapiens) (P10635 whole entry, looked up): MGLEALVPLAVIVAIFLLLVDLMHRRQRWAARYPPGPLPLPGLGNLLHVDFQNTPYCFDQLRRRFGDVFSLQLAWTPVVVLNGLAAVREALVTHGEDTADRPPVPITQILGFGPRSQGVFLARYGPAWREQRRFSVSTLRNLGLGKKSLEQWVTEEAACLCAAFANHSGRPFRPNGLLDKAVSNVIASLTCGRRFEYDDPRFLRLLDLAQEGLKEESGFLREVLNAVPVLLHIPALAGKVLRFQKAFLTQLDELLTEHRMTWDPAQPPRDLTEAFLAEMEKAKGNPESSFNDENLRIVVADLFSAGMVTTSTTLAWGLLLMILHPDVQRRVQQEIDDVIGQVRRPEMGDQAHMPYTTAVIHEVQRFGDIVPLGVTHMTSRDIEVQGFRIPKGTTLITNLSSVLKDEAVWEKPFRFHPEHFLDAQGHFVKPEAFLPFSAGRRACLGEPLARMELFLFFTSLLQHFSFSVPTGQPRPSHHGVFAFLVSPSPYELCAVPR
# Summary of the method: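 P450-Glo CYP2D6 system: proluciferin substrate converted by enzyme to luciferin, read by luminescence proportional to activity. Enzyme-substrate mix with compound 10 min at room temperature, then NADPH regeneration 1 h before detection reagent.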
# [10] = molecular target: Cytochrome P450 2C9 (Homo sapiens) (UniProt P11712); assay: Cytochrome P450 family 2 subfamily C member 9 (CYP2C9) small molecule antagonists: luciferase biochemical (cell-free) qHTS assay (AID 1645842; active = well fitted curve in the direction sought with a large enough effect in the repeat runs; an effect the other way counts as inactive or inconclusive; note: % is set by controls: 0 for no effect and ±100 for the full control effect; nearly all actives have a fitted effect of over 55% in size)
# Chain of Cytochrome P450 2C9 (Homo sapiens) (P11712 whole entry, looked up): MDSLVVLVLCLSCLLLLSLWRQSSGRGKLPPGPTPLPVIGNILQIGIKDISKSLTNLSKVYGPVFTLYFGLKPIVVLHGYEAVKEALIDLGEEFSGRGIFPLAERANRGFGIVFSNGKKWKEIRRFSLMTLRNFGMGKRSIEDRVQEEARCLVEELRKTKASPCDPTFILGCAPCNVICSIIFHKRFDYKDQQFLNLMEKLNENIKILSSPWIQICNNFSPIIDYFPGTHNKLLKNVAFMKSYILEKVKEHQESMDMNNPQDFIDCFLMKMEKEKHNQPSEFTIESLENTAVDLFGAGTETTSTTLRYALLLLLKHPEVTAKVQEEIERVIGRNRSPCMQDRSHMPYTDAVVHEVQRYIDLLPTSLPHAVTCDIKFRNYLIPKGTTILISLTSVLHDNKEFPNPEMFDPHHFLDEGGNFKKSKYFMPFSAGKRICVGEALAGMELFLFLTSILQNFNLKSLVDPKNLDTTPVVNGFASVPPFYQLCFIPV
# Summary of the method: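 P450-Glo CYP2C9 system: proluciferin substrate with enzyme in mix containing 0.4% BSA, 10 min at room temperature, then NADPH regeneration solution added and incubated 1 h at 37C. Detection reagent stopped reaction; luminescence read after 20 min as RLU.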
# [11] = qHTS drug screen for cell cycle checkpoint inhibitors in PARPi-resistant BRCA-mutant ovarian cancer cell lines. (AID 1963452; calls by dose curve; note: potency is the fitted concentration of half-maximal effect); settings: PEO1/OlaR viability, CellTiter-Glo luminescence, 96 h; for Z-AUC: stronger effect = lower value
# Summary of the method: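 PEO1, PEO4 and PEO1/OlaR ovarian cancer cells, 600 per well, exposed 96 h at 37C to a dilution series. Viability read by CellTiter-Glo luminescence, normalized to DMSO and empty wells; activity summarized as Z-AUC.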
# [12] = test system: Zika virus NS2B-NS3 protease; assay: Primary screen GU AMC qHTS for Zika virus inhibitors (AID 1347154);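 note: 0% = no-inhibitor control and -100% = no-enzyme control; nearly all actives have a fitted effect of over 70% in size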
# Summary of the method: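 Fluorogenic AMC-substrate cleavage by noncovalent NS2B-NS3 protease complex (25 nM, pH 8.0 Tris buffer with Tween 20) followed for 15 minutes at room temperature (~20% conversion). Percent inhibition from ex340/em450 signal change, fitted by 4-parameter Hill equation.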
# [13] = Primary qHTS for small molecule stabilizers of the endoplasmic reticulum resident proteome: Secreted ER Calcium Modulated Protein (SERCaMP) assay (AID 1508630); note: % is set by controls: 0 for no effect and ±100 for the full control effect
# Summary of the method: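 The SH-SY5Y reporter protocol was run at 3 concentrations up to 38.3 uM (primary) or 11 concentrations (follow-up): 16 h compound, 100 nM thapsigargin for 4 h, then extracellular luciferase luminescence.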
# [14] = qHTS to identify inhibitors of the type 1 interferon - major histocompatibility complex class I in skeletal muscle: primary screen against the NCATS Mechanism Interrogation Plate v5.0 (MIPE) Libary (AID 1347411); note: potency is the fitted concentration of half-maximal effect; nearly all actives have a fitted effect of over 65% in size
# Summary of the method: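 HLA-B HiBit myoblasts, dexamethasone-free medium + 4 ng/ml IFN-b, 24 h compound, 11-pt 1:3 from 46 uM final. Readout: Nano-Glo HiBiT lytic luminescence after 10 min lysis, RT.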
# [15] = qHTS assay to identify inhibitors of the type 1 interferon - major histocompatibility complex class I in skeletal muscle: Counter screen cell viability and HiBit confirmation (AID 1347412); settings: iHSKM muscle cells + IFN-b, HiBiT or CellTiter-Glo, 24 h; HiBiT; at 45.9 µM (top of the series); note: % is set by controls: 0 for no effect and ±100 for the full control effect; nearly all actives have a fitted effect of over 60% in size
# Summary of the method: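 Luminescence read-out: Nano-Glo HiBiT lytic signal from C-terminally HiBiT-tagged HLA-B in CRISPR-edited human myoblasts, plus CellTiter Glo ATP as viability counter screen. IFN-beta 4.0 ng/ml; 24 hrs treatment at 37 C, 5% CO2.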
# [16] = measured here: PEO1 parental Z-AUC
smiles,measurement,setting,value
CCCC(NC(=O)/C(C#N)=C/c1cccc(Br)n1)c1ccccc1 (stereo unspecified),Potency,[1],16.4 µM (active)
same,Potency,[2],2.91 µM (active)
same,Potency,[3],3.26 µM (active)
C[C@@H](Oc1cc(-n2cnc3ccc(OC4CCN(C)CC4)cc32)sc1C(N)=O)c1ccccc1Cl,Potency,[1],0.0184 µM (active)
same,Potency,[2],0.0411 µM (active)
same,Potency,[3],0.058 µM (active)
same,activity,[4],-96.8%
same,Potency,[5],8.57 µM (active)
same,activity,[6],-85.5%
same,activity,[7],-96.2%
same,Potency,[8],inactive
Cc1[nH]c(/C=C2\C(=O)Nc3ccccc32)c(C)c1CCC(=O)O,Potency,[1],inactive
same,Potency,[9],inactive
same,Potency,[10],inactive
same,Potency,[2],inactive
same,Potency,[3],inactive
same,Potency,[8],inactive
same,Z-AUC,[11],0.922 (inactive)
same,Z-AUC,[11]; [16],0.668
same,Z-AUC,[11]; measured here: PEO4 Z-AUC,0.162
Nc1ncnc2c1ncn2[C@H]1O[C@H](CO)[C@@H](O)[C@@H]1O,Potency,[1],inactive
same,Potency,[2],39.8 µM (active)
same,Potency,[3],39.8 µM (active)
COc1ccc(C(=O)Nc2sc3c(c2C(N)=O)CCCC3)cc1OC,Potency,[1],inactive
same,Potency,[12],inactive
same,Potency,[13],inactive
same,Potency,[2],inactive
same,Potency,[3],inactive
same,Potency,[8],inactive
COCc1c(-c2ccc(NC(=O)Nc3cc(C(F)(F)F)ccc3F)c(F)c2)c2c(N)ncnn2c1CN1CCOCC1,Potency,[1],16.4 µM (active)
same,Potency,[14],3.3 µM (active)
same,Potency,[8],inactive
same,Potency,[11],3.47 µM (active)
same,Z-AUC,[11]; [16],-1.33
same,Z-AUC,[11]; measured here: PEO4 Z-AUC,-1.61
same,"activity change, negative = inhibition",[15],-92% (inactive)
